Assay results from PubChem BioAssay AID463218 (Sanford-Burnham Center for Chemical Genomics, 2010).
Among all 4,400 compounds or so, about 3,700 (84%) were called active.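 How the source made its calls: active means inhibition above about 39% in either of two replicate wells at 20 µM (limit read from the data); inactive means the rest.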 The set was probably picked from earlier hits. A selection follows.

Experiment: growth inhibition of tim23-1 ts yeast, retest – luminescence, single concentration, confirmation (AID 463218);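 further: temperature-sensitive tim23-1 mutant grown at 25 °C; 0% = DMSO wells with yeast and 100% = medium wells without yeast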
Conditions: S. cerevisiae tim23-1 growth, BacTiter-Glo luminescence, 24 h; at 20 µM; stronger effect = higher value
In the case of Cc1ccc(-c2nc3ccccc3c(=O)n2-c2ccc(Br)cn2)cc1, the inhibition is reported as 53.6% (active).
In the case of Cc1cc2ccccn2c1C(C[N+](=O)[O-])c1c(F)cccc1Cl (stereo not drawn), the inhibition is reported as 58.5% (active).
For COc1cccc(N2C(=O)NC(=O)/C(=C\c3ccc([N+](=O)[O-])s3)C2=O)c1, the inhibition was 78.3% (active).
